# Bioassay records from PubChem.
# Nrf2 ARE act: qHTS of Nrf2 Activators; AREc32 ARE-luciferase reporter (MCF7-derived line), luminescence, 24 h; Potency, µM (top dose mostly 46.1 µM), inactives show top-dose activation, hits mostly activators; actives 0.31% (n = 410,000); AID 624171, 2012; further: potency means the concentration at half of the fitted maximal effect; % of control where 0% means no effect; nearly all actives have a fitted effect of over 65% in size
#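 Luciferase luminescence (Steady-Glo, 30 min at room temperature) served as the read-out of ARE activation in AREc32 cells treated with compounds for 24 hr at 37 deg C.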
# A549 tox: Nrf2 qHTS screen for inhibitors: counterscreen for cytotoxicity; A549 ARE-Fluc cells, CellTiter-Fluor viability, 18-24 h; Potency, µM (series often up to 46 µM), for inactives: top-dose activity change, negative = cytotoxicity, most hits filed as inhibitors; actives 0.16% (n = 390,000); AID 504648, 2011; further: potency means the concentration at half of the fitted maximal effect; on the % scale 0 is the no-effect control and ±100 the full control effect
#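 A549 ARE_Fluc cells in 5% FBS OPTI-MEM were exposed to compounds in concentration-response for 18-24 h at 37 deg C. Viability was read by CellTiter-Fluor fluorescence (Ex 405/Em 525) after 30 min, before the luciferase read.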
# Nrf2 block: Nrf2 qHTS screen for inhibitors; A549 ARE-Fluc reporter, luciferase luminescence, 18-24 h; Potency, µM (series often up to 46 µM), for inactives: top-dose activity change, negative = inhibition, usual class: inhibitors; actives 2.1% (n = 360,000); AID 504444, 2011; further: potency means the concentration at half of the fitted maximal effect; on the % scale 0 is the no-effect control and ±100 the full control effect; nearly all actives have a fitted effect of over 60% in size
#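 Two sequential reads on A549 ARE_Fluc cells exposed to compound for 18-24 h: a CellTiter-Fluor fluorescence read for viability, then a luciferase luminescence read for Nrf2/ARE activity.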
# p53 reactivation: qHTS assay for re-activators of p53 using a Luc reporter; H1299 p53-A138V BP100-luciferase reporter, luminescence, 24 h; actives 0.063% (n = 320,000); Potency, µM (doses to about 92.2 µM), for the others: at the highest dose activity change, positive = activation, hits mostly activators; AID 504706, 2011; further: potency means the concentration at half of the fitted maximal effect; % of control where 0% means no effect; nearly all actives have a fitted effect of over 45% in size
#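 H1299 (p53-null), stable ts p53-A138V + BP100-Luc; 1000 cells/well, Opti-MEM/10% FBS; cpd 4 pt, 1:5; 24 h, 37 deg C, 5% CO2; detection reagent 10 min RT; luminescence.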
# IL2 activator: qHTS of IL-2 Activators; IL-2 activation reporter assay, cell-based qHTS; stimulated with anti-CD3/CD4/CD28 beads; in transgenic mouse T cells; actives 0.065% (n = 360,000); AID 652025, 2013; activation, % (series mostly up to about 46 µM); in the data active means activation above about 50%; inconclusive means mostly about 30% to 49%; further: 0% is about no effect
#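 Unstimulated transgenic mouse T cells, 750 per well, received compound and, after 60 minutes, anti-CD3/anti-CD4 bead plus anti-CD28 stimulation. EGFP and DsRed were quantified after 18 hours.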
# BRCA1 expr act: qHTS Assay to Identify Small Molecule Activators of BRCA1 Expression | MCF7-BRCA1-FFLuc reporter, luminescence, 48 h; response scale: scaled: vehicle 0%, 10 µM genistein 100% | Potency, µM (highest dose often 46.1 µM), for the others: at the highest dose activation, usual class: activators | actives 1.1% (n = 380,000); further: potency means the concentration at half of the fitted maximal effect; nearly all actives have a fitted effect of over 80% in size
#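 MCF7-BRCA1-FFLuc cells, 2000/well in phenol-red-free MEM, attached 2 h then treated 48 h at 37 C. Luciferase luminescence read 15 min after reagent; normalized to genistein maximum activation (10microM) and DMSO, concentration-response fitted.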
# * marks the source's active call; other numbers are inactive results; ? = inconclusive; . = no result given; ! = a repeat was not active; [ ] = remark or other dose. In the library only some 3.2% were active in any assay of this set; here they are far more common. Unless noted, the call rests on the fitted dose curve; in most records, active means well fitted curve in the direction sought with a large enough effect; inconclusive means small, poorly fitted or top-dose-only effect, or another doubt; inactive means no such curve, though single readings can be large; an effect the other way counts as inactive or inconclusive.
SMILES,Nrf2 ARE act,A549 tox,Nrf2 block,p53 reactivation,IL2 activator,BRCA1 expr act
Cc1ccc2nc(NC(=O)CN3CCOCC3)sc2c1,4%,3%,22%,?,0,3.5µM*
CSc1ccc(/C=N/n2c(C)cc(C)cc2=O)cc1,-1%,0%,26%,29%,-1,10µM*
O=C1OC(c2ccccc2)=C/C1=C/N1CCOCC1,7%,-1%,29%,?,-1,13µM*
COc1cc(CNc2ccc(N3CCN(C(C)=O)CC3)cc2)ccc1OCc1ccc(F)cc1,13%,-19%,16µM*,4%,-1,10%
CCn1c2ccccc2c2cc(NC(=O)c3ccco3)ccc21,2%,-18%,21µM*,6%,-1,-3%
Cc1ccc(-c2nnc(N3CCCCCC3)c3ccccc23)cc1,0%,?,23µM*,?,-3,4%
Cc1oc(-c2ccccc2F)nc1CS(=O)CC(=O)NC(C)C (stereo unspecified),0%,-7%,-8%,.,.,.
COc1ccc(NC(=O)C2=CC(c3cccs3)=NS(=O)(=O)N2C)cc1,-2%,-10%,?,.,-2,0%
Cc1ccc(CNc2ccc(-c3nc(-c4ccncc4)no3)cc2[N+](=O)[O-])cc1,3%,-13%,-3%,.,.,0%
Cc1nc2c(C(=O)NCCc3ccc(Cl)cc3)c[nH]n2c(=O)c1Cc1ccc(Cl)cc1,-1%,-5%,1%,.,.,.
CO[C@@H]1[C@@H](OC2OC(C)C(OC3CC(C)(O)C(OC(=O)CC(C)C)C(C)O3)C(N(C)C)C2O)[C@@H](CC=O)C[C@@H](C)C(=O)/C=C\C2O[C@H]2C[C@@H](C)OC(=O)C[C@H]1OC(C)=O (stereo partly specified),.,.,.,.,.,-1%
Cc1cc(C)c(NC(=O)Cn2c(=O)n(CCC(=O)NCc3ccccc3Cl)c(=O)c3sccc32)c(C)c1,-1%,-1%,7%,.,.,.
Cn1c(=O)[nH]c(=O)c2c1nc(N1CCOCC1)n2Cc1ccccc1,0%,-1%,?,.,.,.
Nc1c(S(=O)(=O)c2ccccc2)c2nc3ccccc3nc2n1Cc1ccco1,0%,?,26µM*,-7%,-2,-39%
CCCCc1ccc(NC(=O)c2ccc3c(c2)CCN3S(=O)(=O)c2ccccc2)cc1,3%,-1%,?,.,.,.
COc1cccc2cc(C(=O)c3ccccc3)oc12,4%,10%,5%,20%,0,45%
C/C(=N\NC(=O)c1ccc(N2CCCC2=O)cc1)c1ccccc1,0%,3%,?,3%,1,26%
CC(C)(C)C(=O)NC(=S)NNC(=O)c1ccc(-c2ccccc2)cc1,-2%,?,2.9µM*,1%,1,-79%
Cn1c(CSc2nc3ccc(Br)cc3[nH]2)nc2ccccc21,3%,?,21µM*,-4%,-2,7%
Cc1cc2nc(-c3ccc[nH]c3=O)[nH]c2cc1C,-1%,6%,12µM*,1%,-1,-71%
O=C(Nc1ccc2nccnc2c1)Nc1ccccc1Cl,-1%,-3%,4%,12%,-1,10µM*
CC1CCCCN1c1nnc(NC(=O)Nc2ccccc2F)s1 (stereo unspecified),-1%,-25%,21µM*,.,.,.
CCN(CC1CCCO1)C(=O)c1cc(COc2cc(C)c(Cl)c(C)c2)on1 (stereo unspecified),3%,4%,?,.,-1,6.3µM*
COc1ccc(NC(=O)Cc2ccccc2)cn1,0%,-7%,-2%,0%,-3,6%
CCOC(=O)c1sc2cccc(F)c2c1S(=O)(=O)N1CCN(c2cccc(Cl)c2)CC1,1%,-1%,-21%,.,.,.
SMILES,Nrf2 ARE act,A549 tox,Nrf2 block,p53 reactivation,IL2 activator,BRCA1 expr act
COCCn1c(SCC(=O)c2ccccc2)nc2cc(C(=O)NC3CCCC3)ccc2c1=O,4%,-1%,?,.,.,-10%
CC1=C(C(=O)OCc2ccc3c(c2)OCO3)C(c2ccccc2)NC(=O)N1 (stereo unspecified),0%,-2%,8.2µM*,1%,-2,-63%
COc1cc(F)c(S(=O)(=O)N2CCCN(S(=O)(=O)c3cccc(N)c3)CC2)c(F)c1,.,10%,26µM*!,.,.,.
Cc1c(C(=O)NCC2COc3ccccc3O2)oc2ccc(S(=O)(=O)N3CCOCC3)cc12 (stereo unspecified),-1%,-16%,18µM*,-18%,-1,-55%
COc1cc(Cl)c(C)cc1NC(=O)c1nn(-c2ccc(C)cc2)c(=O)n(C)c1=O,0%,0%,.,.,.,.
CCN(CC)S(=O)(=O)c1ccc2nc(NC(=O)c3ccco3)sc2c1,1%,1%,7%,6%,-1,11µM*
Cc1ccc(C(=O)Nc2nnc(-c3ccco3)o2)cc1,2%,13%,3%,?,2,18%
N/C(=N\OC(=O)CSc1ccccc1)c1ccccn1,-1%,13%,?,11%,-1,6.3µM*
CC(=O)Nc1ccc(S(=O)(=O)Nc2nc3n(n2)C(c2ccccc2)C=C(c2ccc(Cl)cc2)N3)cc1 (stereo unspecified),1%,?,.,.,.,.
CCc1cc(CNC(=O)c2ccc3nc(Cc4ccc(OC)c(OC)c4)oc3c2)on1,2%,-9%,21µM*,?,-1,1%
Cc1cccc2nc(-c3ccccn3)c(Nc3ccccc3)n12,4%,-26%,10µM*,.,.,.
CCCCc1ccc(-c2nc(N)n[nH]2)cc1,2%,20%,0%,?,-2,7.9µM*
CNc1nc(-c2ccc3c(c2)CCN3C(=O)c2ccccc2C)cs1,4%,-1%,?,11%,-2,2µM*
Cn1nnnc1Sc1ncnc2scc(-c3ccccc3)c12,?,-5%,?,-30%,-1,-86%
CCc1ccc(NC(=O)CC2C(=O)N(c3cccc(OC)c3)C(=O)N2C2CCCC2)cc1 (stereo unspecified),0%,-11%,-18%,.,.,.
COc1ccc(OC)c(C2Nc3c(C)cc(C)cc3-c3cc(C)nn32)c1 (stereo unspecified),3%,-19%,?,.,.,.
CSCc1nnc(NC(=O)c2ccc(S(=O)(=O)N(CC(C)C)CC(C)C)cc2)o1,.,.,.,11%,.,.
CC(=O)c1ccc(NC(=O)c2c3c(nc4ccccc24)C(=O)N(C2CCCCC2)C3)cc1,4%,-1%,-27%,.,.,.
O=C(NCc1cccs1)c1cc(-c2ccc(O)cc2)on1,2%,-9%,0%,10%,1,8.9µM*
O=C(COC(=O)c1cccc(O)c1)c1ccccc1,2%,3%,23%,9%,-2,?
